Out of some 210,000 compounds screened, about 5,900 (2.8%) were called active. Entries that show only a call come without a potency. Inconclusive results (about 5%) are left out. Calls come from the whole dose curve; as a rule, active = well fitted activation curve with a large enough effect; inconclusive = small, poorly fitted or top-dose-only effect; inactive = no such curve, though single readings can be large or run the other way. This excerpt belongs to a sample that is enriched for actives.
Potency is the fitted concentration of half-maximal effect.

This experiment is described as follows: qHTS Assay for Enhancers of SMN2 Splice Variant Expression. Note: nearly all actives have a fitted effect of over 55% in size. The note with it: HEK293 SMN2-luciferase splicing reporter, luminescence, 30-36 h; series mostly up to 46.1 µM. In short, it runs like this:
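HEK293 cells carry an SMN2 minigene-luciferase reporter in which exon 7 inclusion puts luciferase in frame. Cells were seeded at 2000 cells/well, attached for 10-12 hours, then exposed to compounds for 30-36 hours at 37C before ONE-Glo luminescence.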
A general note: In qHTS, concentration-response curves come from the screen itself.
With `COc1ccc(/C=C/C(=O)Nc2ccc3c(c2)OCCO3)cc1OC`, the Potency entry was “inactive”. As to `CCOc1ccccc1C(=O)NC1(C(F)(F)F)C(=O)Nc2c1c(=O)[nH]c(=O)n2-c1ccc(F)cc1` (configuration not stated), the Potency entry is “inactive”. As to `Cc1ccc(-c2nn(CCC(=O)Nc3ccc(OC(F)(F)F)cc3)c(=O)c3ccccc23)cc1`, the Potency result is “inactive”. Consider `O=Cc1ccc(OCc2cn3ccccc3n2)cc1`, for which the Potency was 11.2 µM (active). With `O=P(O)(O)C(O)c1ccc2ccccc2c1` (configuration not stated), the Potency entry was “inactive”. As for `Cc1ccc(C)c(Cn2c(C(=O)O)c(CNCc3cccs3)c3ccccc32)c1`, the entry is “inactive”; as for `CCOc1ccc(Nc2c(S(=O)(=O)c3ccccc3)cnc3ccccc23)cc1`, “inactive”; as for `S=C(NCc1ccco1)Nc1ccc2c(c1)OCCO2`, 15.8 µM (active).

`COc1cc(/C=N\Nc2ccc([N+](=O)[O-])cn2)ccc1OCC(=O)O`: the Potency result is “inactive”.

With `Cc1nnc(NCc2ccccc2)c2c1nnn2Cc1ccc(F)cc1`, the Potency entry was “inactive”. As for `CSc1ncc(Cl)c(C(=O)Nc2ccc(S(=O)(=O)N3CCCC(C)C3)cc2)n1` (configuration not stated), the entry is “inactive”. As for `Cc1sc2ncn(CC(=O)N3CCN(c4ccc(F)cc4)CC3)c(=O)c2c1S(=O)(=O)N1CCN(c2ncccn2)CC1`, the entry is “inactive”; as for `CCOc1ccc(C(=O)/C=C/c2cn(CC(O)CN3CCCCCC3)c3ccccc23)cc1` (configuration not stated), “inactive”; as for `COc1ccc(C=Nc2cccc3ncccc23)cc1`, “inactive”. For the molecule `COc1ccccc1CNC(=O)CCn1c(=O)c2ccccc2n(CC(=O)Nc2ccc(Br)cc2F)c1=O`, the Potency result is “inactive”. Under `CC(C)c1ccc(NS(=O)(=O)c2ccc3[nH]cc(C(=O)NC4CCCC4)c(=O)c3c2)cc1` stands “inactive”; under `CC(C)c1ccc(OCC(=O)N(Cc2ccc(N(C)C)cc2)C2CCS(=O)(=O)C2)cc1` (configuration not stated), “inactive”. As for `S=C(NCCc1ccccc1)N1CCCCC1`, the figure is 11.2 µM (active); as for `Cc1nonc1NC(=O)CSc1nc2ccccc2cc1C#N`, “inactive”; as for `CNC(=O)CSc1nnnn1-c1ccc(C)cc1C`, “inactive”.

Consider `CCOc1ccc2nc(Nc3nc4ccc(NC(C)=O)cc4s3)sc2c1`, for which the Potency result was “inactive”. Under `Cc1c(NS(=O)(=O)c2ccc(Cl)cc2)c(=O)n(-c2ccccc2)n1C` stands “inactive”; under `Cc1ccc(NC(=O)CNCc2ccccn2)cc1S(=O)(=O)N(C)C`, “inactive”. As for `COc1cc(OC)cc(-c2nc3nc(C)c(CCC(=O)Nc4ccccc4)c(C)n3n2)c1`, the entry is “inactive”; as for `Cc1noc(C)c1/C=N/Nc1ccc2ccccc2n1`, 14.1 µM (active); as for `CCOc1ccc(C2C(C(=O)Nc3ccc(Cl)cc3)=C(C)Nc3nc(C(F)(F)F)nn32)cc1` (configuration not stated), “inactive”.

On to `CC(=O)c1sc(N2C(=O)c3oc4ccccc4c(=O)c3C2c2ccc(C)cc2)nc1C` (configuration not stated), for which the Potency entry is “inactive”. As for `Cc1ccc(NN=C2C(=O)OC(C)(C)OC2=O)c(C)c1`, the entry is “inactive”.

`CCOc1ccc(OCc2cccc(C(=O)N(CC)CC)c2)cc1`: the Potency was 5.01 µM (active). Under `COc1ccc(C2=CC(c3ccccc3Cl)n3nc(-c4ccc(Cl)cc4)nc3N2)cc1` (configuration not stated) stands “inactive”; under `COC(=O)c1ccccc1NC(=O)c1ccc(COc2ccccc2Cl)o1`, “inactive”. As for `c1ccc(Nc2nc(-c3ccncc3)cs2)nc1`, the figure is 12.6 µM (active). On to `Brc1cccc(-c2nnn3c2nc(NC2CCCCC2)c2ccccc23)c1`, for which the Potency result is “inactive”. Take `Cc1ccc(-c2cc(N)n(Cc3cccc(Cl)c3)n2)cc1`: the Potency entry is “inactive”. For the molecule `O=C(NNC(=O)c1ccc(Cl)cc1Cl)c1cccs1`, the Potency is 12.6 µM (active). Under `COc1ccc(Nc2ncc3c(n2)CCN(C(=O)OC(C)(C)C)C3)cc1` stands “inactive”; under `COc1ccc(/C=C(\C#N)C(=O)ONC2=NCCCCC2)cc1`, “inactive”. As to `O=C(Nc1cccc(Cl)c1N1CCOCC1)c1ccc2c(c1)OCCO2`, the Potency entry is “inactive”. `COc1cc(/C=N/O)ccc1OCc1ccc([N+](=O)[O-])cc1`: the Potency was 14.1 µM (active). On to `CSc1ncccc1C(=O)Nc1nc2ccc(F)cc2s1`, for which the Potency entry is “inactive”. Take `Cc1ccc(-n2c3nc(=O)[nH]c(=O)c-3cc3c(Cl)cccc32)cc1`: the Potency result was “inactive”. Under `CCN(CC)CCNC(=O)c1cc2c(=O)oc3ccc(C)cc3c2s1` stands “inactive”. For `O=C(Nc1ccc(O)c(-c2nc3ccccc3o2)c1)c1ccc(-c2cccc(Cl)c2)o1`, the Potency entry was “inactive”.

In the case of `CCCn1c(=N)n(CC(O)COc2ccccc2OC)c2ccccc21` (configuration not stated), the Potency entry was “inactive”. Under `O=C(Nc1nc2ccc(F)cc2s1)c1nc(SCc2ccccc2F)ncc1Cl` stands “inactive”; under `Cc1ccc2cccc(NC(=O)c3cccc4ccccc34)c2n1`, “inactive”.

With `CSc1ccccc1-c1nnc(-c2ccc(Cl)cc2)o1`, the Potency is 14.1 µM (active). As for `Nc1nonc1-c1noc(-c2ccc(Br)o2)n1`, the entry is “inactive”.

Regarding `Cc1nn(CC(=O)N2CCN(c3cccc(C(F)(F)F)c3)CC2)c(=O)c2cc3sccc3n12`, the Potency result was “inactive”. As for `N#CC(=C1SC=CS1)c1nc(-c2ccccc2)cs1`, the figure is 11.2 µM (active); as for `CCOC(=O)c1nnn(CC(=O)NC(=O)Nc2ccccc2F)c1C(=O)OCC`, “inactive”.

On to `NC(=S)N/N=C/c1ccc([N+](=O)[O-])cc1`, for which the Potency entry is “inactive”. Under `CC(C)Oc1ccc(CNC(=O)C2CCN(c3nc4ccccc4n(C)c3=O)CC2)cc1` stands “inactive”; under `COc1cccc2sc(NNC(=O)c3nc4ccccc4s3)nc12`, “inactive”; under `c1ccc2[nH]c(-c3nc4ccccc4[nH]3)nc2c1`, 7.94 µM (active). As for `Cc1ccc(NC(=O)CN2C(=O)C(c3ccc(F)cc3)=NC23CCCCCC3)c(C)c1`, the entry is “inactive”; as for `COc1ccc(CCNC(=O)CCCCn2c(=O)c3ccccc3n(Cc3ccccc3)c2=O)cc1OC`, “inactive”. For `Cc1csc2nc(COc3ccc(NC(=O)COc4ccccc4)cc3)cc(=O)n12`, the Potency result was “inactive”. Consider `Cn1c(CN2CCOCC2)nc2cc(NC(=O)c3ccc(Cl)cc3)ccc21`, for which the Potency result was “inactive”. For `Cc1cccc2c1-c1sc(C(=O)Nc3ccc(F)cc3F)cc1CO2`, the Potency entry was “inactive”.

`Cc1ccc(-n2c(SCC(=O)Nc3cccc(F)c3)nc3c(oc4ccccc43)c2=O)cc1C`: the Potency result is “inactive”. As for `COc1ccccc1C(=O)n1nc(-c2ccccc2)nc1N`, the entry is “inactive”.

On to `Cc1ccc2nc(-c3ccc(O)cc3)c(Nc3ccc4c(c3)OCO4)n2c1`, for which the Potency entry is “inactive”. In the case of `Cc1cc(C)nc(N2CCC(C(=O)Nc3ccc4c(c3)OCCO4)CC2)n1`, the Potency result was “inactive”. As for `Cc1csc(NC(=S)Nc2cccc(Cl)c2)n1`, the figure is 14.1 µM (active). As for `Cn1nnc2cc(C(=O)NCCC3=CCCCC3)ccc21`, the figure is 11.2 µM (active); as for `CC(C)N1CCC(NC(=O)Nc2ccccc2)CC1`, “inactive”.

For the molecule `COc1ccc(N2CCN(Cc3nc4c(c(=O)[nH]c(=O)n4C)n3Cc3ccc(Cl)cc3)CC2)cc1`, the Potency entry was “inactive”. Under `CCC(C)(C)NC(=O)C(c1cccn1C)N(Cc1ccc(C)cc1)C(=O)Cn1nnc2ccccc21` (configuration not stated) stands 15.8 µM (active); under `O=C(Nc1cccnc1Cl)c1cc(-c2cccc(Cl)c2)on1`, “inactive”; under `COc1cccc(OCC(=O)NNC(=O)c2cnccn2)c1`, “inactive”. Under `Cc1cc(NC(=O)C2CCC(CNS(=O)(=O)c3ccc(Br)s3)CC2)ccc1Br` (configuration not stated) stands “inactive”.

On to `CC1CCN(S(=O)(=O)c2ccc3c(c2)N(CC(=O)NCc2ccccc2Cl)C(=O)CO3)CC1`, for which the Potency result was “inactive”. Under `C/C(=N\NC(=O)COc1c(C)cccc1C)c1cccs1` stands “inactive”; under `CCOc1ccccc1NC(=O)CSc1ncc(S(=O)(=O)c2ccc(C(C)(C)C)cc2)c(=O)[nH]1`, “inactive”.

For `Cc1nn(C)cc1CNC(=O)Nc1ccc(Cl)cc1`, the Potency is 15.8 µM (active). Under `COC(=O)c1cc(NC(=O)c2sc3ccccc3c2Cl)cc(C(=O)OC)c1` stands “inactive”; under `COc1ccc(-n2ncc3c(N4CCc5ccccc54)ncnc32)cc1`, 5.62 µM (active); under `COc1cccc(C(=O)Nc2ccc(NC(=O)c3ccco3)cn2)c1`, “inactive”. On to `Cc1nc2cc(NCc3cccs3)ccc2n1C`, for which the Potency is 7.94 µM (active). Under `COc1ccc2c(c1)C(c1cccs1)=NNC(c1cccnc1)=N2` stands “inactive”; under `COc1cccc(C(=O)Nc2ccc3oc(-c4ccc5ccccc5c4)nc3c2)c1`, “inactive”. Under `Cc1ccc(C)c(N2CCN(C(=O)CCc3c(C)nc4c(c3C)c(=O)n(C)c(=O)n4C)CC2)c1` stands “inactive”; under `CCOc1ccc2nc(C(=O)N3CCCC(C)C3)sc2c1` (configuration not stated), 2.82 µM (active). As for `c1ccc(-n2ncc3c(N4CCCC4)ncnc32)cc1`, the entry is “inactive”.

As for `Cc1nn2cc(-c3ccc(Cl)cc3)cnc2c1Br`, the Potency is 3.55 µM (active). As for `O=c1n(Cc2cccc(C(F)(F)F)c2)c2ccccc2c2nc(-c3ccccc3)nn12`, the entry is “inactive”. Take `NC(=O)CSc1nc2c(oc3ccccc32)c(=O)n1Cc1ccccc1`: the Potency entry is “inactive”. Under `O=C(Cn1c(=O)n(-c2ccc(F)cc2)c(=O)c2sccc21)Nc1cccc(C(F)(F)F)c1` stands “inactive”; under `Cc1ccc(Nc2ccccc2N)cc1`, “inactive”; under `COc1ccc(Cn2cc(C(=O)c3ccc(C)cc3)c(=O)c3cc(OC)c(OC)cc32)cc1`, “inactive”. As for `CCCCOc1ccc(-c2nnc(-c3ccco3)o2)cc1`, the figure is 14.1 µM (active); as for `CC(C)(C)c1ccc(/C=C/C(=O)Nc2ncccn2)cc1`, 22.4 µM (active); as for `CCc1cccc(OC2OC(CO)C(O)C(O)C2NC(C)=O)c1` (configuration not stated), “inactive”.

Regarding `CC(=O)Nc1ccc(NC(=O)C(C)OC(=O)c2ccccc2C(=O)c2ccc(Cl)c([N+](=O)[O-])c2)cc1` (configuration not stated), the Potency is 25.1 µM (active). Under `CCOc1ccc(C(=O)c2cn(Cc3ccc(F)cc3)c3ccc(F)cc3c2=O)cc1` stands “inactive”. Under `O=C(Cc1ccc(Cl)cc1)Nc1ccc2nn(-c3ccc(Cl)cc3)nc2c1` stands “inactive”; under `Cc1c(C(=O)NCc2ccccc2Br)oc2ccc3c(c12)C(=O)CC(C)(C)O3`, “inactive”; under `COc1ccc(/C=N/Nc2nc3ccccc3c(=O)[nH]2)cc1`, 12.6 µM (active). Under `COc1ccc(S(=O)(=O)Nc2cc3c(C(=O)OC(C)C)c(C)oc3c3ccccc23)cc1` stands “inactive”; under `CC(C)Cn1c(C2CC(=O)N(c3ccccc3Cl)C2)nc2ccccc21` (configuration not stated), “inactive”. On to `Cc1ccc(-c2nn(CCC(=O)Nc3ccc(Cl)c(Cl)c3)c(=O)c3ccccc23)cc1`, for which the Potency result was “inactive”. Turning to `Cc1ccc(C(=O)COc2cccc(NC(=O)c3ccco3)c2)cc1`, the Potency entry was “inactive”. Under `COc1ccc(C2Sc3ccccc3NC3=C2C(=O)c2ccccc23)c(OC)c1OC` (configuration not stated) stands “inactive”; under `Cc1ccc(-n2ncc3c(=O)n(Cc4cccc(C(F)(F)F)c4)cnc32)cc1C`, “inactive”.

Consider `COC(=O)c1cc(NC(=O)CC2C(=O)NCCN2C(=O)c2ccc(F)cc2)cc(C(=O)OC)c1` (configuration not stated), for which the Potency is 10 µM (active). Under `COCc1cc(C)nc(SCC(=O)Nc2cccc(C)c2)c1C#N` stands “inactive”.
